The values below come from PMC7862700, “An all-to-all approach to the identification of sequence-specific readers for epigenetic DNA modifications on cytosine”.

What all share (experiment): DAPPL (digital affinity profiling via proximity ligation, sequencing); 10 mM Tris-HCl pH 7.5, 50 mM NaCl, 1 mM DTT, 4% glycerol, room temperature, 30 min; GST-TFs on glutathione beads, 16-mer random dsDNA library, 0.1% formaldehyde crosslink after washing; high values mean tight binding
In experiment [1] the target is T1, FLI1 (Homo sapiens, UniProt Q01543 1-452).
T1 sequence: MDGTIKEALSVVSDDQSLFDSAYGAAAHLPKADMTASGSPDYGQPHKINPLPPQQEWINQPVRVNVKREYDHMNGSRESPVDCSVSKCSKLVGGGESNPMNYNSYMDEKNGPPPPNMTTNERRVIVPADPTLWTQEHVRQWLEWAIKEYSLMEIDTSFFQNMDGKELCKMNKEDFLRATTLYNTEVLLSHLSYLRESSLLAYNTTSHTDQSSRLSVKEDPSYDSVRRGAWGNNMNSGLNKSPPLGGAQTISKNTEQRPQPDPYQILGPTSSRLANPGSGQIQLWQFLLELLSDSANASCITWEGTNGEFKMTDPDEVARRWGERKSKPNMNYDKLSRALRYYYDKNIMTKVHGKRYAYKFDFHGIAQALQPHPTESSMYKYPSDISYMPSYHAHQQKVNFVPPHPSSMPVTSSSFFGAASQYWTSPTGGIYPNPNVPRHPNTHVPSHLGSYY
To be noted: protein: recombinant; tags: N-terminal GST; dsDNA, one strand shown. Put shortly:
(§1)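 The binding signal reported is, for every hexamer, its read frequency for a factor over its read frequency for the tag-only sample. Reads came from pools of yeast-expressed, GST-fused human transcription factors on glutathione beads, barcoded with DNA and mixed with that sample, which were incubated with 200 nmole of a random double-stranded 16-mer DNA library in Tris/NaCl/DTT/glycerol buffer at room temperature for 30 min. After washing, the pools were crosslinked with 0.1% formaldehyde, proximity-ligated with BsaI/T4 ligase for 1 h at 37 °C, PCR-amplified and sequenced on an Illumina NextSeq500.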

Experiment [2] deals with T2, ELK1 (Homo sapiens, UniProt P19419 1-428).
T2 sequence: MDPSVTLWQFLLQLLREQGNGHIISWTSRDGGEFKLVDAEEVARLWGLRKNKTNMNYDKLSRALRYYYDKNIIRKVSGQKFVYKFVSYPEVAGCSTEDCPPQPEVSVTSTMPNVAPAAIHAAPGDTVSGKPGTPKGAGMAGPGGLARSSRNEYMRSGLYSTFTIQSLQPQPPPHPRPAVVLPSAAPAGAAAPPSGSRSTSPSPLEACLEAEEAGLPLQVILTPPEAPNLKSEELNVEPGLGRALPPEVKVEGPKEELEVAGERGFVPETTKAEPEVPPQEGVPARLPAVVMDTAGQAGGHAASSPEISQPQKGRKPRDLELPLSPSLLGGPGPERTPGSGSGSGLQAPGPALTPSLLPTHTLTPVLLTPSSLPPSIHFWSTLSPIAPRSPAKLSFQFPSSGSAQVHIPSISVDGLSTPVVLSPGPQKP
To be noted: protein: recombinant; tags: N-terminal GST; dsDNA, one strand shown. In a few lines:
as §1

Experiment [3] has as its target T3, GABPA (Homo sapiens, UniProt Q06546 1-454).
T3 sequence: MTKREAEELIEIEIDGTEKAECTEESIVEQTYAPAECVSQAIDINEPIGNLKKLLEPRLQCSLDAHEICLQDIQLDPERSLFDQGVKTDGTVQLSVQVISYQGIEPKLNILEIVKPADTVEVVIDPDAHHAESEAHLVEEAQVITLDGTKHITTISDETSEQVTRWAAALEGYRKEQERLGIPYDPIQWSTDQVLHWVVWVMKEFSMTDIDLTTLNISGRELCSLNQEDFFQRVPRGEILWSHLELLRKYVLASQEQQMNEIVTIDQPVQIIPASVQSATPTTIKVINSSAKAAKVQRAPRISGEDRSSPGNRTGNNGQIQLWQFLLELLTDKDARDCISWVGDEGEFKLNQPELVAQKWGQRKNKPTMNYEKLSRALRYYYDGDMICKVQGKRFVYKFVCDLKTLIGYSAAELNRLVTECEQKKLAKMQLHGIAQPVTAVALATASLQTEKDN
Conditions: protein: recombinant; tags: N-terminal GST; dsDNA, one strand shown. In a few lines: as §1

The target of experiment [4] is T4, ERG (Homo sapiens, UniProt P11308 1-479).
T4 sequence: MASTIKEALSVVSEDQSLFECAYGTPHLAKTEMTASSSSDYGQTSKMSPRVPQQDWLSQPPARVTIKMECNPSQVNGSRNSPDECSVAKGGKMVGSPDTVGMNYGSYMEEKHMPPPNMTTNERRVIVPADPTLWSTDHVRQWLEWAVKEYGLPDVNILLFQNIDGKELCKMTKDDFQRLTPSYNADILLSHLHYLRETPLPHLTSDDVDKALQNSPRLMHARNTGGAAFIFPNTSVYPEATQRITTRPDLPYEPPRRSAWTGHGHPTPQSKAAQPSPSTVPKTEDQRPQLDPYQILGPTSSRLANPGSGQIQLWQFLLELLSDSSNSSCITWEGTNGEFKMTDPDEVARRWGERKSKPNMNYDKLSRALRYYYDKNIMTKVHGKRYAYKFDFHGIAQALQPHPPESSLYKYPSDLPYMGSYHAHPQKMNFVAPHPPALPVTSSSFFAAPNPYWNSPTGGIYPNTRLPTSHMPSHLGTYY
To be noted: protein: recombinant; tags: N-terminal GST; dsDNA, one strand shown. Put shortly:
as §1

Experiment [5] concerns the target ELF1 (Homo sapiens, UniProt P32519 1-619). To be noted: protein: recombinant; tags: N-terminal GST; dsDNA, one strand shown. In a few lines:
as §1

For experiment [6], the target named is T5, EHF (Homo sapiens, UniProt Q9NZC4 1-300).
T5 sequence: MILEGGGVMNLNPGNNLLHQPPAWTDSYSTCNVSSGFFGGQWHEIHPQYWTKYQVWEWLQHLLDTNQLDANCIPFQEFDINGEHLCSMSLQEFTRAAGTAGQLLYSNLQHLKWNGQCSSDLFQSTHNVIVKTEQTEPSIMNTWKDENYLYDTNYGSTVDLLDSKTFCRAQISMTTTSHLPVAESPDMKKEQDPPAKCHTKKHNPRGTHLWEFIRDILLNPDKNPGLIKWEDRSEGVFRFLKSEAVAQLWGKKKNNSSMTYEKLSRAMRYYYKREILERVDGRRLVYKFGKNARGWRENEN
Conditions: protein: recombinant; tags: N-terminal GST; dsDNA, one strand shown. Put shortly: as §1

Experiment [7] concerns the target SPI1 (Homo sapiens, UniProt P17947 1-270). To be noted: protein: recombinant; tags: N-terminal GST; dsDNA, one strand shown. Put shortly: as §1
The target of experiment [8] is SPIB (Homo sapiens, UniProt Q01892 1-262). Conditions: protein: recombinant; tags: N-terminal GST; dsDNA, one strand shown. Put shortly: as §1
SPIB, sequence (Q01892 whole entry): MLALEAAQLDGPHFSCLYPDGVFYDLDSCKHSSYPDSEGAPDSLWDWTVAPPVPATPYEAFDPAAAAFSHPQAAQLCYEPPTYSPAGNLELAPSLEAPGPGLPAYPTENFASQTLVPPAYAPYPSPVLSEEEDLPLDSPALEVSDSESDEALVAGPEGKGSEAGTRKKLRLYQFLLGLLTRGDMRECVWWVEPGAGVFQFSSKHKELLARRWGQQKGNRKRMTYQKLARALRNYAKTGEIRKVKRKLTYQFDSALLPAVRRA
For experiment [9], the target named is T6, ELK3 (Homo sapiens, UniProt P41970 1-407).
T6 sequence: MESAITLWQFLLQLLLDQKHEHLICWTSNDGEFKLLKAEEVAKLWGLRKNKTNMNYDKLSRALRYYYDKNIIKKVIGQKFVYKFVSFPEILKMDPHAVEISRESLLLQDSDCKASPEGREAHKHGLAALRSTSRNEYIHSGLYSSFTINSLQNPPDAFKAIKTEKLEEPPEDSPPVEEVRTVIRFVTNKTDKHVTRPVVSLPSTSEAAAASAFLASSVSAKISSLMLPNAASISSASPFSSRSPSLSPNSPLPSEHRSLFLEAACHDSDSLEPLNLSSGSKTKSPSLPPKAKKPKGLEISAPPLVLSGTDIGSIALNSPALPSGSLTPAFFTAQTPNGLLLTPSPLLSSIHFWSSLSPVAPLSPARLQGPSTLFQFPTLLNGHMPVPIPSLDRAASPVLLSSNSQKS
Conditions: protein: recombinant; tags: N-terminal GST; dsDNA, one strand shown. Put shortly: as §1

Experiment [10] has as its target T7, FEV (Homo sapiens, UniProt Q99581 1-238).
T7 sequence: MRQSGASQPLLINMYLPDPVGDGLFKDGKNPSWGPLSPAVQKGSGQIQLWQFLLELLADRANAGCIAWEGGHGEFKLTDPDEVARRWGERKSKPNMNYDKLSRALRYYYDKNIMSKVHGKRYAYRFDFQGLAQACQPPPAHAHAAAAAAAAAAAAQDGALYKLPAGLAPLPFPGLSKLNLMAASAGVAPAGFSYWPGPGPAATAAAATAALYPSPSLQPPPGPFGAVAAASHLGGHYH
Conditions: protein: recombinant; tags: N-terminal GST; dsDNA, one strand shown. Put shortly:
as §1

Experiment [11] addresses ETV5 (Homo sapiens, UniProt P41161 1-510). Conditions: protein: recombinant; tags: N-terminal GST; dsDNA, one strand shown. In a few lines:
as §1

Experiment [12] concerns the target HSF1 (Homo sapiens, UniProt Q00613 1-529). Conditions: protein: recombinant; tags: N-terminal GST; chain copies: 3; dsDNA, one strand shown. Put shortly:
as §1

The target of experiment [13] is T8, SPIC (Homo sapiens, UniProt Q8N5J4 1-248).
T8 sequence: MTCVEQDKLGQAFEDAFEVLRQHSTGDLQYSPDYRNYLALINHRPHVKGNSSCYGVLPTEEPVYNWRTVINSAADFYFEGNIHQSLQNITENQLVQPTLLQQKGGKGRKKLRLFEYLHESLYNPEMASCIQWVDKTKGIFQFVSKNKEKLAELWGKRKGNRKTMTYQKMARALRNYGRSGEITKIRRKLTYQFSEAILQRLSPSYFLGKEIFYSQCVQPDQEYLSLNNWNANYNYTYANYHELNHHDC
To be noted: protein: recombinant; tags: N-terminal GST; dsDNA, one strand shown. Put shortly: as §1

Experiment [14] deals with ELF4 (Homo sapiens, UniProt Q99607 1-663). To be noted: protein: recombinant; tags: N-terminal GST; dsDNA, one strand shown. Put shortly:
as §1

Experiment [15] deals with T9, ELK4 (Homo sapiens, UniProt P28324-2 1-405).
T9 sequence: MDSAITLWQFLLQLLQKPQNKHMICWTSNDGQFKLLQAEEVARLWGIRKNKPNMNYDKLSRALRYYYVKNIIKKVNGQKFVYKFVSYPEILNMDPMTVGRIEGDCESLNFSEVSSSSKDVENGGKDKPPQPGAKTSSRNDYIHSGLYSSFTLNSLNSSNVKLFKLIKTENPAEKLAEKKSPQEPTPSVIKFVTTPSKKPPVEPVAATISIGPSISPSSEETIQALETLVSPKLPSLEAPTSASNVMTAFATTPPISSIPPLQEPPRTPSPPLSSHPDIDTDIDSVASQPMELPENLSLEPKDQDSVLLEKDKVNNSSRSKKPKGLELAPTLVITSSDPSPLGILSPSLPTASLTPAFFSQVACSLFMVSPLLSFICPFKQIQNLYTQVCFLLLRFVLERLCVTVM
Conditions: protein: recombinant; tags: N-terminal GST; dsDNA, one strand shown. In a few lines:
as §1

In experiment [16] the target is T10, ETV2 (Homo sapiens, UniProt O00321 1-342).
T10 sequence: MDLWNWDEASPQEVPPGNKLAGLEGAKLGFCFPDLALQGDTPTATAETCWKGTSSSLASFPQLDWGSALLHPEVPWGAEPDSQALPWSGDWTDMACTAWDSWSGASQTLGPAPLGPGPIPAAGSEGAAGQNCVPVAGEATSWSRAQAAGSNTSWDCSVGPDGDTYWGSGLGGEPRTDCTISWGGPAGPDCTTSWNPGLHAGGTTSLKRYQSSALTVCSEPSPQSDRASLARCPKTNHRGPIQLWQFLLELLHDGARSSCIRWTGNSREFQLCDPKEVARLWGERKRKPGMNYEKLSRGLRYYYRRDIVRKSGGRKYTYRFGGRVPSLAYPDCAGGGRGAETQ
To be noted: protein: recombinant; tags: N-terminal GST; dsDNA, one strand shown. Put shortly:
as §1

Experiment [17] addresses T11, ELF3 (Homo sapiens, UniProt P78545 1-371).
T11 sequence: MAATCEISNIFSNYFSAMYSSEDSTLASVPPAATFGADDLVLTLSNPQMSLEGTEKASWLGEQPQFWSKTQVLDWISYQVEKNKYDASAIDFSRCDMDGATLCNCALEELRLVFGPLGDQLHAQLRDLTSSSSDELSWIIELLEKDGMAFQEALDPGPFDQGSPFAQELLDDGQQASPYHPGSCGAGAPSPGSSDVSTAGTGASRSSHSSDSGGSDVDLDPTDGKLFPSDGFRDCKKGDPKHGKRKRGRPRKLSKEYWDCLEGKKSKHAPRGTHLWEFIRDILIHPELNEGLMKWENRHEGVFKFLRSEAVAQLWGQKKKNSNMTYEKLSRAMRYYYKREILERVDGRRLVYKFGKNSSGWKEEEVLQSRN
Conditions: protein: recombinant; tags: N-terminal GST; dsDNA, one strand shown. In a few lines: as §1

The target of experiment [18] is CRX (Homo sapiens, UniProt O43186 1-299). Conditions: protein: recombinant; tags: N-terminal GST; dsDNA, one strand shown. In a few lines: as §1
CRX, sequence (O43186 whole entry): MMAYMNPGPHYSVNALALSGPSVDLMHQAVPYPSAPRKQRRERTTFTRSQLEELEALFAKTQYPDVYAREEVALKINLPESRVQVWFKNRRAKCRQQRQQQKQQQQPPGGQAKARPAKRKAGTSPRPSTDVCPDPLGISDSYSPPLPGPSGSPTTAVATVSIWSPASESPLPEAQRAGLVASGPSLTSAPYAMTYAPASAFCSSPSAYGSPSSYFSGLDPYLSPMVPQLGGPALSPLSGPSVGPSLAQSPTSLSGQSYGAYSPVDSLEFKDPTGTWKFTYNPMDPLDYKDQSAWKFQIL
For experiment [19], the target named is ETV1 (Homo sapiens, UniProt P50549 1-477). Conditions: protein: recombinant; tags: N-terminal GST; dsDNA, one strand shown. In a few lines: as §1
ETV1, sequence (P50549 whole entry): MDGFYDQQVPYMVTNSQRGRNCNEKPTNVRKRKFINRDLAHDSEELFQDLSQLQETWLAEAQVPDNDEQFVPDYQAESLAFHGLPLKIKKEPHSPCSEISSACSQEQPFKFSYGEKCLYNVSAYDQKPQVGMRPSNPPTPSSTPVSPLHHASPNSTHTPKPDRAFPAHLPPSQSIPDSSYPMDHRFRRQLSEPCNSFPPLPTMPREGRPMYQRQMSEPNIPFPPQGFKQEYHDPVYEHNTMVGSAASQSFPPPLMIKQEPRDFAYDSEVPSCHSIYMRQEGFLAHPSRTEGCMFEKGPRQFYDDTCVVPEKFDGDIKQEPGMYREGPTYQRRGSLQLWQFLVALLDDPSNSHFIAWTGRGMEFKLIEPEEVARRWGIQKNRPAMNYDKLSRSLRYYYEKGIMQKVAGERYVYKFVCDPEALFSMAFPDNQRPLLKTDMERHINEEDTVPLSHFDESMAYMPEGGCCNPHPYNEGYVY

ETV5, sequence (P41161 whole entry): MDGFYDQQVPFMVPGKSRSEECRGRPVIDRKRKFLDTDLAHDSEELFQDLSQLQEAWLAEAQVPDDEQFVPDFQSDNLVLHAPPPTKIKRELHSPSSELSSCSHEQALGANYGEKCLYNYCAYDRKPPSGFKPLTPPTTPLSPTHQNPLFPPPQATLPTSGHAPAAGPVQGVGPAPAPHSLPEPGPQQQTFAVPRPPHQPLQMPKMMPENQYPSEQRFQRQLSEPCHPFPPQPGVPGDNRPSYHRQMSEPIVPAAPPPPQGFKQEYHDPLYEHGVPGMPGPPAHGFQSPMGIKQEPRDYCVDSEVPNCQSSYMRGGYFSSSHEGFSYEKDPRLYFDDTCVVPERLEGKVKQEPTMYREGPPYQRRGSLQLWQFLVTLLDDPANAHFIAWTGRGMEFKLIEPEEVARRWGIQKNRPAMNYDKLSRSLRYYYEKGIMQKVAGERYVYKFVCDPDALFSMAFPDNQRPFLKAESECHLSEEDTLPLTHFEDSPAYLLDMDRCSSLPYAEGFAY
ELF1, sequence (P32519 whole entry): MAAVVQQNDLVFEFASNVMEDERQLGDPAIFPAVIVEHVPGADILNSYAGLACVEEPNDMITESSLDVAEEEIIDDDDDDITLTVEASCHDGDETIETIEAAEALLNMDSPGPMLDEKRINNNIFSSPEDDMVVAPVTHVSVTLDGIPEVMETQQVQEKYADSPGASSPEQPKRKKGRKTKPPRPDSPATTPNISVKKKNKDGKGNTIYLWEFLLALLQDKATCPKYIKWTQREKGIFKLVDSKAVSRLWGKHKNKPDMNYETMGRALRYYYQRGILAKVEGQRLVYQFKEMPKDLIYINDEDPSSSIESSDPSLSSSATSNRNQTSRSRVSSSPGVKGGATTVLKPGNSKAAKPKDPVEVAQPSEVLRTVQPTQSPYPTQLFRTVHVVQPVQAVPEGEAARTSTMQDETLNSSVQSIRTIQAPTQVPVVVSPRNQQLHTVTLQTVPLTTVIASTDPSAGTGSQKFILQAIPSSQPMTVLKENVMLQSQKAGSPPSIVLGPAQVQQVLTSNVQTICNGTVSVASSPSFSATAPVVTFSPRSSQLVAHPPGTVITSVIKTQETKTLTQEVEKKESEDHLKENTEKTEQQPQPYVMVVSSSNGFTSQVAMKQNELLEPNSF
HSF1, sequence (Q00613 whole entry): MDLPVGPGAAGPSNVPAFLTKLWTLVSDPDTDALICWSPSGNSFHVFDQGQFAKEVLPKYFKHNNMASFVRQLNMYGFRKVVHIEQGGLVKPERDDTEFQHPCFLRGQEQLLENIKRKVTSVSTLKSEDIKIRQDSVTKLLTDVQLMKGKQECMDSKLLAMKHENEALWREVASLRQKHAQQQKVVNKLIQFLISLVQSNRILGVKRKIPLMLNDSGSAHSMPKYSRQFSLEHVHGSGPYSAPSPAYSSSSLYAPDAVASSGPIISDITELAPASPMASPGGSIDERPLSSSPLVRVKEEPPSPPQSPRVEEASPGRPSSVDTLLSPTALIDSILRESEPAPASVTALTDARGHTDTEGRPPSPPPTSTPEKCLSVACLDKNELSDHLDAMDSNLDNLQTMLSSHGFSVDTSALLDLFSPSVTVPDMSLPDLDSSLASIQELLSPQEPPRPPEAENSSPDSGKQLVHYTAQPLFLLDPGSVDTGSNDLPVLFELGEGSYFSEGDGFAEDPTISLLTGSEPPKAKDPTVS
ELF4, sequence (Q99607 whole entry): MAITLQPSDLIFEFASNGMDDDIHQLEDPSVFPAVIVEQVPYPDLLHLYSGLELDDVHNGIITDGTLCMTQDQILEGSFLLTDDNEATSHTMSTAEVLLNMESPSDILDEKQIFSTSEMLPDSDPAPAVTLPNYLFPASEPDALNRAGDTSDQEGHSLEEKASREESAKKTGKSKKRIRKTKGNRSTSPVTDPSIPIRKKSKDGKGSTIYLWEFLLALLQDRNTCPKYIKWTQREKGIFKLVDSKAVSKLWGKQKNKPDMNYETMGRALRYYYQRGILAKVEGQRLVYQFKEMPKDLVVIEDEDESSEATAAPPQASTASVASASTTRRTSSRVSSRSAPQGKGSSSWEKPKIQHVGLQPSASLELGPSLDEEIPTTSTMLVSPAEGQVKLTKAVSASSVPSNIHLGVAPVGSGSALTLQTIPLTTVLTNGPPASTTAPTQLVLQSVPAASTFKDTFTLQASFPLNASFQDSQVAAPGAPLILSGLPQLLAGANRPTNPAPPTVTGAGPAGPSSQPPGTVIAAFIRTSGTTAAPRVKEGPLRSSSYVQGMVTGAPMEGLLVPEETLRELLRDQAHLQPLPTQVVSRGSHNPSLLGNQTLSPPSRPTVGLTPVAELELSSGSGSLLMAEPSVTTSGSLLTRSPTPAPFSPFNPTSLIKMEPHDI

For TACGCC, the binding signal in experiment [1] was 1.39 fold enrichment (6-mer frequency, TF over GST control); in experiment [2], 1.22 fold enrichment (6-mer frequency, TF over GST control); in [3], 1.3 fold enrichment (6-mer frequency, TF over GST control); in [4] it was 1.16 fold enrichment (6-mer frequency, TF over GST control); in [5], 1.28 fold enrichment (6-mer frequency, TF over GST control); in experiment [6], 1.18 fold enrichment (6-mer frequency, TF over GST control). Moreover, the binding signal in experiment [7] was 1.18 fold enrichment (6-mer frequency, TF over GST control); in [8] it was 1.18 fold enrichment (6-mer frequency, TF over GST control); in experiment [9], 1.23 fold enrichment (6-mer frequency, TF over GST control); in experiment [10], 1.25 fold enrichment (6-mer frequency, TF over GST control); in experiment [11], 1.26 fold enrichment (6-mer frequency, TF over GST control); in experiment [12], 1.17 fold enrichment (6-mer frequency, TF over GST control). Also, the binding signal in [13] was 1.32 fold enrichment (6-mer frequency, TF over GST control); in experiment [14], 1.29 fold enrichment (6-mer frequency, TF over GST control); in experiment [15] it was 1.24 fold enrichment (6-mer frequency, TF over GST control); in experiment [16], 1.02 fold enrichment (6-mer frequency, TF over GST control); in experiment [17], 1.14 fold enrichment (6-mer frequency, TF over GST control); in experiment [18] it was 1.2 fold enrichment (6-mer frequency, TF over GST control). Further, the binding signal in [19] is 1.22 fold enrichment (6-mer frequency, TF over GST control).
